From PubChem BioAssay (Tox21)
Results filed as inconclusive are left out. Activity calls are given as the source filed them. Unless noted, the call rests on the fitted dose curve; in most records, active means well fitted curve in the direction sought with a large enough effect in the repeat runs; inconclusive means weak or mixed curves; inactive means no such curve, though single readings can be large; an effect the other way counts as inactive or inconclusive.

Legend:
[1] = qHTS assay to identify small molecule antagonists of the vitamin D receptor (VDR) signaling pathway - cell viability counter screen (AID 743225); further: nearly all actives have a fitted effect of over 50% in size; further: potency means the concentration at half of the fitted maximal effect
In short: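 Read-out: CellTiter-Glo luminescence measured 30 min after reagent addition at room temperature. Cells were VDR-bla HEK 293T exposed 16 h at 37C, 5% CO2, to compound with 3 nM final calcitriol agonist.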

[2] = qHTS assay to identify small molecule agonists of the NFkB signaling pathway - cell viability counter screen (AID 1159515; calls by dose curve; further: series mostly up to about 61 µM; on the % scale 0 is the no-effect control and ±100 the full control effect; nearly all actives have a fitted effect of over 55% in size)
In short: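 Counter screen run alongside the NFkB-bla agonist assay: ME-180 reporter cells exposed to compounds for 5 hr, then lysed with CellTiter-Glo in the same wells. Luminescence, read after 30 min, reflects viable cells.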

[3] = qHTS assay to identify small molecule agonists of the endoplasmic reticulum stress response signaling pathway (AID 1159516; active means well fitted activation curve with a large enough effect in the signal ratio in the repeat runs, not every such curve was filed as active; the % refers to the signal ratio; further: potency means the concentration at half of the fitted maximal effect)
In short: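 For this screen, HeLa cells stably carrying beta-lactamase under the ER stress response element received test compounds, positive controls or DMSO for 5 hr at 37 C; B/G FRET substrate was then added and dual-wavelength emission recorded.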

[4] = qHTS assay to identify small molecule agonists of the endoplasmic reticulum stress response signaling pathway - cell viability counter screen (AID 1159517; calls by dose curve; further: series mostly up to about 61 µM; on the % scale 0 is the no-effect control and ±100 the full control effect; nearly all actives have a fitted effect of over 50% in size)
In short: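 Steps: seed 1,500 ESRE-bla HeLa cells per well; incubate overnight at 37 C, 5% CO2; add compounds in DMSO for 5 hr; run FRET substrate 2 hr RT; add CellTiter-Glo, wait 30 min, read luminescence.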

[5] = qHTS assay to identify small molecule antagonists of the retinoid-related orphan receptor gamma (ROR-gamma) signaling pathway - cell viability counter screen (AID 1159520); further: nearly all actives have a fitted effect of over 50% in size; further: potency means the concentration at half of the fitted maximal effect
In short: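 Tet-on ROR gamma CHO cells were given compounds for 2 hr, then doxycycline hyclate at 1 uM final, and incubated 16 hr at 37 C. Viability was measured as ATP content by CellTiter-Glo luminescence.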

[6] = qHTS assay to identify small molecule agonists of the AP-1 signaling pathway - cell viability counter screen (AID 1159525; calls by dose curve; further: nearly all actives have a fitted effect of over 55% in size; further: potency means the concentration at half of the fitted maximal effect)
In short: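 Same-well cytotoxicity counter screen of the Tox21 10K library in ME-180 cells. The readout is ATP-dependent luminescence after 5 h compound treatment. Data are normalised to DMSO and tetra n-octyl ammonium bromide controls.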

[7] = qHTS assay to identify small molecule agonists of the AP-1 signaling pathway (AID 1159526; calls by dose curve; further: potency means the concentration at half of the fitted maximal effect)
[8] = qHTS assay to identify small molecule agonists of the RXR signaling pathway - cell viability counter screen (AID 1159529); further: nearly all actives have a fitted effect of over 50% in size; further: potency means the concentration at half of the fitted maximal effect
In short: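 HEK 293T RXRa-bla cells, 2% CS-FBS; 5 h settle; cpd 16 h 37 C, 5% CO2; CellTiter-Glo 30 min RT, luminescence. Tetraoctyl ammonium bromide as positive control.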

[9] = qHTS assay to identify small molecule antagonists of the retinoid acid receptor (RAR) signaling pathway - cell viability counter screen (AID 1159551); further: on the % scale 0 is the no-effect control and ±100 the full control effect; nearly all actives have a fitted effect of over 35% in size
In short: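 Measured by luminescent ATP detection, viability reflects C3RL4 cells treated 6 h at 37 C with test chemicals in the presence of 1 uM (final) retinol.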

[10] = qHTS assay to identify small molecule antagonists of the retinoic acid receptor (RAR) signaling pathway (AID 1159552)
In short: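 Cells of the C3RL4 line were seeded, incubated overnight, then dosed with compounds in DMSO followed immediately by retinol (1 uM final). Six hours later luciferase detection reagent went in; signal was measured after 30 min at RT.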

[11] = qHTS assay to identify small molecule agonists of the retinoic acid receptor (RAR) signaling pathway (AID 1159553); further: on the % scale 0 is the no-effect control and ±100 the full control effect
In short: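 6 hr compound exposure (DMSO vehicle) of overnight-plated C3RL4 RARE-luc cells at 37 C; luminescence quantified after 30 min RT with luciferase reagent.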

[12] = qHTS assay to identify small molecule antagonists of the estrogen related receptor (ERR) signaling pathway from Tox21 library - cell viability counter screen (AID 1224834); further: nearly all actives have a fitted effect of over 30% in size; further: potency means the concentration at half of the fitted maximal effect
In short: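 Seeded ERR cells were rested 6 h at 37 C/5% CO2 before compounds, positive and negative controls or DMSO were added. Incubation continued for 17.5 h, and viability was then quantified by CellTiter-Fluor fluorescence.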

[13] = biological target: Retinoic acid receptor RXR-alpha (Homo sapiens) (UniProt P19793); assay: qHTS assay to identify small molecule agonists of the RXR signaling pathway (AID 1159527; calls by dose curve; further: on the % scale 0 is the no-effect control and ±100 the full control effect; nearly all actives have a fitted effect of over 35% in size)
In short: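 Read-out: beta-lactamase FRET ratio (405 nm excitation, 460 and 530 nm emission) after 2 hr substrate loading at room temperature. Cells were RXR-alpha-UAS-bla HEK 293T treated with compounds for 16 hr in 2% charcoal-stripped FBS medium.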

[14] = qHTS assay to identify small molecule antagonists of the estrogen related receptor (ERR) signaling pathway - cell viability counter screen (AID 1224818); further: series mostly up to about 46 µM; on the % scale 0 is the no-effect control and ±100 the full control effect
In short: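 Compounds dissolved in DMSO were applied to ERR cells seeded at 2,000 per well 6 h earlier. Cell viability followed 17.5 h later via 30-min CellTiter-Fluor fluorescence.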

[15] = qHTS assay to identify small molecule antagonists of the estrogen related receptor (ERR) signaling pathway (AID 1224819)
In short: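 Compounds dissolved in DMSO were pin-transferred onto ERR cells that had been plated 6 h earlier, and cells were then incubated 18 h at 37 C; signal was luciferase luminescence via One-Glo.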

[16] = qHTS assay to identify small molecule agonists of the estrogen related receptor (ERR) signaling pathway (AID 1224820); further: on the % scale 0 is the no-effect control and ±100 the full control effect
In short: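 Following a 6 h settling period, 2,000 ERR cells per well receive DMSO-dissolved compounds by pin tool and incubate 18 h at 37 C; agonist activity is scored from One-Glo luminescence read 30 min post-addition.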

[17] = qHTS assay to identify small molecule antagonists of the estrogen related receptor signaling pathway with the pleiotropic PPARgamma coactivator (PGC) cell viability counter screen (AID 1224822; further: series mostly up to about 46 µM; on the % scale 0 is the no-effect control and ±100 the full control effect)
In short: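 Counter screen for cell viability: PGC/ERR cells, 6 h pre-incubation after plating, 17.5 h compound exposure at 37 C, fluorescence from CellTiter-Fluor after 30 min.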

[18] = qHTS assay to identify small molecule agonists of the estrogen related receptor signaling pathway with the pleiotropic PPARgamma coactivator (PGC) (AID 1224823); further: on the % scale 0 is the no-effect control and ±100 the full control effect
In short: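 In this quantitative high-throughput screen, an 18 h, 37 C treatment of PGC/ERR cells with compounds in DMSO preceded a One-Glo luminescence read taken after 30 min at room temperature.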

Sequence of Retinoic acid receptor RXR-alpha (Homo sapiens) (P19793 whole entry, looked up): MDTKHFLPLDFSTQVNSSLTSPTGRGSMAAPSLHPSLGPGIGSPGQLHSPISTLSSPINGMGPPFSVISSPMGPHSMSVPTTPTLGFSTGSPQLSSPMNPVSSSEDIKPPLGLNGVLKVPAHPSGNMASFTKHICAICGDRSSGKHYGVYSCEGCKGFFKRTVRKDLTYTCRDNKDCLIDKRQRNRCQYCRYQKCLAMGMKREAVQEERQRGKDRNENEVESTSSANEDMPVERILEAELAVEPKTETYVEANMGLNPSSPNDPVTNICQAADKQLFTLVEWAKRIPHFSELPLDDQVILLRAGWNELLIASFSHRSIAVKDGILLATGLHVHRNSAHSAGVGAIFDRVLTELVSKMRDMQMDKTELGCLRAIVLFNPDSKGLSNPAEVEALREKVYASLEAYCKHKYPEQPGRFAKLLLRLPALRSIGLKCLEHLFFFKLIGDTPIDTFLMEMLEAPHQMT

CCCCCCc1ccc(-c2ccc(C#N)cc2)cc1
inactive: Potency [1] | Potency [2] | Potency [3] | Potency [4] | Potency [5] | Potency [6] | Potency [7] | Potency [8] | Potency [9] | Potency [10] | Potency [11] | Potency [12]

CCN(CC)CCNc1ccc(CNC=O)c2sc3ccc(OC)cc3c(=O)c12
inactive: Potency [2] | Potency [3] | Potency [4] | Potency [6] | Potency [7]
active: Potency [1] 43.6 µM | Potency [5] 54.5 µM | Potency [8] 3.09 µM | Potency [12] 7.7 µM

COc1cc(Cl)ccc1Oc1ccc(Cl)cc1Cl
inactive: Potency [1] | Potency [2] | Potency [3] | Potency [4] | Potency [5] | Potency [6] | Potency [13] | Potency [9] | Potency [10] | Potency [12]

CC(C)OC(=O)C(C)N(C(=O)c1ccccc1)c1ccc(F)c(Cl)c1 (stereo not given)
inactive: Potency [2] | Potency [3] | Potency [4] | Potency [5] | Potency [6] | Potency [7] | Potency [8] | Potency [10] | Potency [11]

Brc1c2ccccc2c(Br)c2ccccc12
active: Potency [3] 0.882 µM
inactive: viability change, negative = cytotoxic [1] -26.5% [at 6.95 µM] | activity, negative = cytotoxic [2] -0.607% [at 6.95 µM] | activity change, negative = cytotoxicity [4] -1.22% [at 6.95 µM] | activity, negative = cytotoxicity [5] 12% [at 8.39 µM] | viability change, negative = cytotoxic [6] 0.0847% [at 6.97 µM] | activation [7] -11.4% [at 6.97 µM] | activity change, negative = cytotoxicity [8] 0.822% [at 6.97 µM] | activity change, negative = cytotoxicity [9] 11.4% [at 8.39 µM] | activation [11] -1.37% [at 8.36 µM] | viability change, negative = cytotoxic [12] -0.56% [at 8.39 µM]

C=CCOc1ccccc1OCC(O)CNC(C)C (stereo not given)
inactive: Potency [1] | Potency [2] | Potency [3] | Potency [4] | Potency [5] | Potency [6] | Potency [13] | Potency [8] | Potency [10] | Potency [12]

O=C(NCCO[N+](=O)[O-])c1cccnc1
inactive: Potency [1] | Potency [2] | Potency [3] | Potency [4] | Potency [5] | Potency [6] | Potency [13] | Potency [8] | Potency [9] | Potency [12]

CCc1cc(C2=C(C(=O)O)N(c3ccccc3C(F)(F)F)S(=O)(=O)c3ccccc32)cc2c1OCO2
inactive: Potency [1] | Potency [2] | Potency [3] | Potency [4] | Potency [5] | Potency [6] | Potency [7] | Potency [9]
active: Potency [12] 7.61 µM

CC(C)(O)c1ccc(CNC(=O)c2cccnc2Oc2ccc(F)cc2)cc1
inactive: Potency [1] | Potency [2] | Potency [3] | Potency [4] | Potency [5] | Potency [6] | Potency [7] | Potency [9] | Potency [10] | Potency [12]

NCCCN1CCOCC1
inactive: Potency [1] | Potency [2] | Potency [3] | Potency [4] | Potency [5] | Potency [6] | Potency [7] | Potency [8] | Potency [9] | Potency [12]

CN(C)C(=O)NC1(c2ccccc2)CCN(CC[C@@]2(c3ccc(F)c(F)c3)CN(C(=O)c3ccccc3)CCO2)CC1
active: Potency [8] 45.5 µM
inactive: Potency [1] | Potency [2] | Potency [3] | Potency [4] | Potency [5] | Potency [6] | Potency [7] | Potency [9]

CC(C)(COC(=O)c1ccccc1)COC(=O)c1ccccc1
inactive: Potency [1] | Potency [2] | Potency [3] | Potency [4] | Potency [5] | Potency [6] | Potency [7] | Potency [8] | Potency [9] | Potency [12]

CO[C@@H]1[C@H](OC(=O)/C=C/C=C/C=C/C=C/C(=O)O)CC[C@]2(CO2)[C@H]1[C@@]1(C)O[C@@H]1CC=C(C)C
inactive: Potency [1] | Potency [2] | Potency [3] | Potency [4] | Potency [5] | Potency [6] | Potency [7] | Potency [9] | Potency [12]

CC(C)Cc1ccc(C(C)C(=O)OCc2ccccn2)cc1 (stereo not given)
active: Potency [6] 0.239 µM
inactive: Potency [1] | Potency [2] | Potency [3] | Potency [4] | Potency [5] | Potency [7] | Potency [8] | Potency [9] | Potency [12]

CN(C)CCN(Cc1ccccc1)c1ccccn1
inactive: Potency [1] | Potency [2] | Potency [3] | Potency [4] | Potency [5] | Potency [6] | Potency [13] | Potency [8] | Potency [9] | Potency [12]

c1ccc(-c2ccccn2)nc1
inactive: Potency [1] | Potency [2] | Potency [3] | Potency [4] | Potency [5] | Potency [6] | Potency [13] | Potency [8] | Potency [9] | Potency [10] | outcome [14] | Potency [15] | outcome [16] | outcome [17] | outcome [18] | Potency [12]

Cc1c(N)cccc1[N+](=O)[O-]
inactive: Potency [1] | Potency [2] | Potency [3] | Potency [4] | Potency [5] | Potency [6] | Potency [7] | Potency [8] | Potency [9] | Potency [11]

CC(=O)c1ccc2c(c1)N(CCCN(C)C)c1ccccc1S2
inactive: Potency [1] | Potency [2] | Potency [3] | Potency [4] | Potency [5] | Potency [6] | Potency [13] | Potency [9] | Potency [11] | outcome [14] | outcome [17]

COC(=O)c1ccc(I)cc1S(=O)(=O)NC(=O)Nc1nc(C)nc(OC)n1
inactive: Potency [1] | Potency [2] | Potency [3] | Potency [4] | Potency [5] | Potency [6] | Potency [7] | Potency [8] | Potency [12]

Nc1c(CC(=O)O)cccc1C(=O)c1ccc(Br)cc1
inactive: Potency [1] | Potency [2] | Potency [3] | Potency [4] | Potency [5] | Potency [6] | Potency [7] | Potency [8] | Potency [9] | Potency [11] | Potency [12]

CCN(CC)CCOC(=O)C(Cc1cccc2ccccc12)CC1CCCO1 (stereo not given)
inactive: Potency [1] | Potency [2] | Potency [3] | Potency [4] | Potency [5] | Potency [6] | Potency [9] | Potency [10] | Potency [11]
active: Potency [7] 21.3 µM
